# Test results taken from the supplement of paper PMC6555819.
# Key:
# Test in all cases: PBM binding z-score (relative to random genomic background probes); higher = stronger binding; sequences stand for … in GC…GCGATTGACAGCGTAGAATGAAGG
# [1] = test system: FXR:RXRa (NR concentration 270 nM, RXRa partner concentration 90 nM)
# Procedure, shortened: (§1)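 On custom Agilent 4×180K arrays, double-stranded probes with 34-nt variable regions carried direct-repeat seeds, single-nucleotide variants, half-site ablations or random human genomic background. Ligand-free nuclear receptor dimers were applied for 1 h, and binding was read with antibodies against each partner (one per run). Binding z-scores come from regression-normalized fluorescence, with the random background probes as reference.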
# [2] = test system: LXRa:RXRa (NR concentration 270 nM, RXRa partner concentration 90 nM)
# Procedure, shortened: as §1
# [3] = test system: LXRa homodimer (NR concentration 270 nM)
# Procedure, shortened: as §1
# [4] = test system: LXRb:RXRa (NR concentration 270 nM, RXRa partner concentration 90 nM)
# Procedure, shortened: as §1
# [5] = test system: PPARa:RXRa (NR concentration 270 nM, RXRa partner concentration 90 nM)
# Procedure, shortened: as §1
# [6] = test system: PPARg:RXRa (NR concentration 180 nM, RXRa partner concentration 90 nM)
# Procedure, shortened: as §1
# [7] = test system: PPARg:RXRa 270nM:90nM, anti-RXR (NR concentration 270 nM, RXRa partner concentration 90 nM)
# Procedure, shortened: as §1
# [8] = test system: PPARg:RXRa 30nM:10nM, anti-RXR (NR concentration 30 nM, RXRa partner concentration 10 nM)
# Procedure, shortened: as §1
# [9] = test system: PPARg:RXRa 90nM:30nM, anti-RXR (NR concentration 90 nM, RXRa partner concentration 30 nM)
# Procedure, shortened: as §1
Sequence,PBM binding z-score [1],PBM binding z-score [2],PBM binding z-score [3],PBM binding z-score [4],PBM binding z-score [5],PBM binding z-score [6],PBM binding z-score [7],PBM binding z-score [8],PBM binding z-score [9]
CCGAGTAGGTTACGATGGGGCATTCAGTGCGAAT,0.181,6.63,-0.148,3.71,1.42,0.775,1.01,-0.257,0.557
CCGAGTAGGTTACGAGGTGGCATTCAGTGCGAAT,0.103,2.1,-0.445,0.601,1.61,1.79,2.03,0.157,1.16
CTATGTAGGTTAAGGGGGTTATTCAGTTTGAAAG,2.37,2.74,1.14,5.09,5.34,7.83,7.16,5.05,7.12
CTATGTAGGTTAAGGGGGTCATTAAGTTTGAAAG,4.76,4.56,2.21,5.86,6,8.78,7.7,5.93,8.13
CTATATAGGTTAAGGGGGTCATTCAGTTTGAAAG,6.35,5.57,2.95,6.48,6.33,8.85,8.04,6.09,8.09
CCGAGTAGGTTATGAGGGGGCATTCAGTGCGAAT,3.13,6.86,1.95,6.27,3.29,1.69,3.12,1.53,2.77
TCCAGTAGGTTACGGGGGCATTCAGGGATGAAGA,3.09,3.47,1.18,5.7,4.68,7.15,6.28,5.22,6.53
TCGAGTAGGTTACGGCGGCATTCAGGGATGAAGA,-0.0492,0.356,-0.342,0.0226,1.32,0.838,1.73,1.18,1.43
CTATGTAGGTTAATGGGGTCATTCAGTTTGAAAG,5.79,5.31,3.46,5.41,6.23,7.9,7.12,4.64,6.55
CCGAGTAGGTTACGAGGGGGCATTAAGTGCGAAT,2.79,6.98,1.2,6.3,3.38,2.04,3.06,0.817,2.16
CTATGTAGGTTAAGGGGGTCATCCAGTTTGAAAG,4.86,4.86,2.5,6.27,6.19,8.53,7.67,6.02,7.82
CCGAGTAGGTTACCAGGGGGCATTCAGTGCGAAT,2.76,7.81,3.59,6.85,3.43,2.1,3.31,0.696,2.27
CCGAGTAGGTGACGAGGGGGCATTCAGTGCGAAT,1.24,3.03,0.595,4.26,3.3,2.94,3.3,0.701,2.23
CTATGTAGGTTATGGGGGTCATTCAGTTTGAAAG,5.57,5.53,4.32,6.32,6.04,8.27,7.54,5.25,7.06
CCGAGTAGGTTACGAGGCGGCATTCAGTGCGAAT,-0.0338,0.596,-0.363,-0.1,1.06,0.984,1.28,-0.404,0.408
CCGAGTAGGTTCCGAGGGGGCATTCAGTGCGAAT,0.618,1.8,1.32,4.15,2.04,-0.00423,1.42,0.548,0.958
TCGAGTAGGTTACGGGGGCATTAAGGGATGAAGA,2.01,2.81,0.404,4.64,4.16,6.03,5.7,3.23,5.14
TCGAGTAGGTTACGGGTGCATTCAGGGATGAAGA,0.435,0.756,-0.274,0.94,2.22,2.3,2.7,2.01,2.23
CCGAGTAGTTTACGAGGGGGCATTCAGTGCGAAT,1.62,4.8,0.906,4.15,2.17,-0.276,1.08,0.469,1.59
TCGAGTTGGTTACGGGGGCATTCAGGGATGAAGA,2.61,2.2,0.889,4.62,2.89,1.84,2.84,2.24,2.63
TCGAGTAGGTTACGGGGGCATCCAGGGATGAAGA,2.12,2.55,0.293,4.73,4.35,6.04,6.05,3.04,5.24
CTTTGTAGGTTAAGGGGGTCATTCAGTTTGAAAG,5.24,5.35,3.53,6.5,6.06,7.86,7.59,5.64,7.23
CCGAGTAGGTTACGAGGGGGCATTCAGTGCGAAT,2.35,6.98,1.84,6.35,3.42,2.22,3.3,1.24,2.55
TCGAATAGGTTACGGGGGCATTCAGGGATGAAGA,3.92,3.9,1.2,5.78,5.11,5.71,5.84,4.46,5.39
CCGAGTAGGTTACGAGGGGGCGTTCAGTGCGAAT,1.13,6.33,0.912,5.52,3.11,2,3.17,0.694,2.26
CTATGTATGTTAAGGGGGTCATTCAGTTTGAAAG,4.79,5,3.54,6.57,5.68,5.43,6.26,3.94,5.84
